15-hLO inh – 15-hLO (ALOX15) enzyme inhibition | AID 887 | Potency, µM (highest dose often 57.1 µM), without a hit: at the highest dose activity change, negative = inhibition, usual class: inhibitors | P16050 | purified 15hLO-1, xylenol orange hydroperoxide absorbance | actives 1.4% (n = 74,000); also: potency is read from the fitted curve at half-maximal effect; % is scaled to controls: 0 for no effect and ±100 for the full control effect; nearly all actives have a fitted effect of over 55% in size
Target sequence (P16050 whole entry, looked up): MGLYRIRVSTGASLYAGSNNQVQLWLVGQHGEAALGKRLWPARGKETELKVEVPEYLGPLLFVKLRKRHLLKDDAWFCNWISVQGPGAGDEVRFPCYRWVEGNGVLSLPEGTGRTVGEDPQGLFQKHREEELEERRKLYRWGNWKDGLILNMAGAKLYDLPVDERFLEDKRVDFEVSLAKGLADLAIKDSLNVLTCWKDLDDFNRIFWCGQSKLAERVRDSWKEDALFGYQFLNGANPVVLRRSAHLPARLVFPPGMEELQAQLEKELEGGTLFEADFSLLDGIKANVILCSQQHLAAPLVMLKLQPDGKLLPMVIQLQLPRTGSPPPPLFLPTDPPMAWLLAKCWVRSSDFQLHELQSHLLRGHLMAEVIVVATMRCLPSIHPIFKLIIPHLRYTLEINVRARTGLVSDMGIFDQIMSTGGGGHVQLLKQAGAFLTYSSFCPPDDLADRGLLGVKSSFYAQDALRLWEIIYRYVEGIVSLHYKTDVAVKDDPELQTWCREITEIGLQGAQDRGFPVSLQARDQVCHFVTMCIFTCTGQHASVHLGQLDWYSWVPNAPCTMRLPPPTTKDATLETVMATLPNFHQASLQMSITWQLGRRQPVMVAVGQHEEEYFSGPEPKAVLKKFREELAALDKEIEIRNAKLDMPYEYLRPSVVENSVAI
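Purified human 15hLO-1 (40 nM final) in 25 mM Hepes pH 7.5, 0.01% Triton X-100 was preincubated with compound 15 min at room temperature, then reacted 6 min with 50 uM arachidonic acid; hydroperoxide detected by Fe-XO, 573/405 nm absorbance ratio.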
DNA Pol III inh – DNA polymerase III holoenzyme inhibition; reconstituted DNA polymerase III holoenzyme replication, biochemical; Potency, µM (highest dose often 57.1 µM), for the others: at the highest dose activity change, negative = inhibition; actives 0.25% (n = 71,000); also: potency is read from the fitted curve at half-maximal effect; % is scaled to controls: 0 for no effect and ±100 for the full control effect
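Reconstituted *E. coli* holoenzyme (0.35 nM Pol III, 1 nM beta, 154 nM SSB, 2 nM primase) was preincubated with compound for 15 min at RT. Synthesis on 1.4 nM ssM13Gori ran 35 min, then was stopped with PicoGreen/EDTA and read as dsDNA fluorescence.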
Tau fil binding – binds recombinant human tau filaments; P10636; recombinant tau filaments, thioflavin S fluorescence, 15 h; filaments grown with octadecylsulfate alongside compound; Potency, µM (highest dose often 57.1 µM), for inactives: at the highest dose activity change, negative = inhibition; actives 2% (n = 71,000);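 also: potency is read from the fitted curve at half-maximal effect; % is scaled to controls: 0 for no effect and ±100 for the full control effect; actives lower thioflavin S fluorescence by blocking filaments or displacing dye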
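His-tagged recombinant human tau (exons 2, 3 and 10 included), 1 uM, was induced to fibrillize by 30 uM sodium octadecylsulfate with compound present. After 15 h at 37 C, thioflavine S fluorescence (ex 450, em 510 nm) was read.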
Hsp90 Hop PPI – changes Hsp90-Hop TPR2A binding signal, up or down | AID 595 | AlphaScreen TPR2A-His6 binding biotin-Hsp90 C-terminal peptide | Potency, µM (doses to about 57 µM), inactives show top-dose activity change, negative = inhibition | actives 0.44% (n = 71,000); active = well fitted curve in either direction with a large enough effect; inconclusive = small, poorly fitted or top-dose-only effect, or another doubt; also: potency is read from the fitted curve at half-maximal effect; % is scaled to controls: 0 for no effect and ±100 for the full control effect
TsaE inh – inhibitors of E. coli YjeE (TsaE); purified YjeE enzyme, qHTS inhibition assay; Potency, µM; actives 0.05% (n = 71,000)
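Fluorescence polarization of a BODIPY Texas Red–ADP probe (2 uM) bound to purified YjeE (10 uM) was read after 15 min room-temperature incubation with compounds. Loss of polarization marks inhibitors; ADP serves as titrated control.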
* marks the source's active call; other numbers are inactive results; i = inactive; ? = inconclusive; . = no result shown; [ ] = remark or other dose. An excerpt weighted towards active compounds, which were near 3.3% of everything screened. Unless noted, calls follow the shape of the dose curve; as a rule, active = well fitted curve in the direction sought with a large enough effect; inconclusive = small, poorly fitted or top-dose-only effect, or another doubt; inactive = no such curve, though single readings can be large; an effect the other way counts as inactive or inconclusive.

SMILES	15-hLO inh	DNA Pol III inh	Tau fil binding	Hsp90 Hop PPI	TsaE inh
CC(C)(C)OC(=O)[C@H]([C@@H]1N[C@@H](C(=O)O)C(C)(C)S1)N1C(=O)c2ccccc2C1=O	-2%[11.4 µM]	5%[11.4 µM]	-4%[11.4 µM]	-3%[11 µM]	i
COc1cc([C@@H](O)CO)ccc1OS(=O)(=O)O	9%	-2%	-1%	-9%	i
CC1=C2[C@H](/C=C(\C)C(=O)O)CC[C@@H](C)[C@H]2CC1	-11%	-5%	-11%	-5%	i
O=C1C2=C(Nc3ccccc3SC2c2ccco2)c2ccccc21 (stereo not drawn)	?	0%	4µM*	?	i
O=C(Cl)c1cccc([N+](=O)[O-])c1	-11%	4%	-12%	-4%	i
Nc1nnc(-c2ccco2)s1	2%	3%	-6%	-3%	i
CCCCOC(=O)c1ccc(NC(=O)c2cnccn2)cc1	-1%	-1%	25µM*	1%	i
Oc1ccccc1NCC(O)Cn1ccc2ccccc21 (stereo not drawn)	6.3µM*	-3%	13µM*	?	i
COc1ccc(-c2nc3cnc(N4CCN(C)CC4)nc3n(Cc3cccs3)c2=O)cc1	-29%	-5%	262%	-5%	i
COc1cccc(Cn2c(=O)c(-c3cccs3)nc3cnc(Nc4cccc(OC)c4)nc32)c1	-15%	0%	i	7.9µM*	i
CCCSc1nc(C)c(-c2csc(C(C#N)=C3CCCC3)n2)cc1C#N	?	-2%	16µM*	9%	i
CCCCCCc1ccc(-c2ncc(N)cn2)cc1	-23%	-6%	25µM*	-4%	i
Cc1ccc(Nc2nc(CSc3nnnn3C)cs2)cc1	-13%	-2%	16µM*	-7%	i
O=C1C2C3C=CC(C2C(=O)N1CN1CCOCC1)C1C2C(=O)N(CN4CCOCC4)C(=O)C2C31 (stereo not drawn)	17%[11.4 µM]	-5%[11.4 µM]	-6%[11.4 µM]	?	i
CCOC(=O)c1nn(-c2ccccc2)c(=O)c2c(N)scc12	5µM*	-3%	-20%	-5%	i
CN1CCN(c2ncc3nc(-c4cc(F)cc(F)c4)c(=O)n(Cc4cccs4)c3n2)CC1	2%	-13%	3.2µM*	-5%	i
N=C1N=C(N)c2cc3ccccc3cc21	1%	-13%	2.5µM*	2%	i
O=C1CC2(CCCC2)CC(=O)N1CCNC[C@H]1COc2ccccc2O1	-4%[25.6 µM]	-5%	32µM*	-2%	i
NCC[C@H]1CCC[C@H](CCN)N1	5%	1%	1%	-5%	i
CCN(CC)c1ccc(C(=O)Nc2cccc(F)c2)cc1	-24%	-2%	-5%	0%	i
O=C(NC1CCN(Cc2ccccc2)C1)c1ccc(Cc2nc3ccccc3[nH]2)cc1 (stereo not drawn)	-7%	.	.	.	.
O=C(NCc1ccccc1)c1ccc(Cc2nc3ccccc3[nH]2)cc1	-8%	.	.	.	.
O=C(O)[C@H]([C@H]1NCCS1)N1Cc2ccccc2C1	1%[11.4 µM]	-11%[11.4 µM]	0%[11.4 µM]	2%[11 µM]	i
CCOC(=O)C1=C(C)NC(C)=C(C(=O)OCC)C1	10µM*	-5%	-4%	2%	i
Cc1ccc(-n2nc3ccc(N)cc3n2)cc1	-19%	-3%	13µM*	-3%	i
COC(=O)[C@](C)(N)Cc1ccc(O)cc1	7%	0%	2%	-6%	i
N#Cc1c(N)oc(-c2ccc3c(c2)OCO3)c1-c1ccc2c(c1)OCO2	25µM*	-4%	-12%	-7%	i
COc1ccccc1N1CCN(C[C@@H](C(=O)NC(C)(C)C)c2ccccc2)CC1	16µM*	-5%	?	-1%	i

Compound activity as filed in PubChem BioAssay.
